The results in this text go back to PubChem BioAssay (Tox21).

Records with an inconclusive call do not appear. Entries that show only a call come without a potency. Activity calls are given as the source filed them. Calls come from the whole dose curve; as a rule, active = well fitted inhibition curve with a large enough effect in the signal ratio in the repeat runs (not every such curve was filed as active); inconclusive = weak or mixed curves, or effect the other way; inactive = no such curve, though single readings can be large or run the other way; the % refers to the signal ratio.
Potency is the fitted concentration of half-maximal effect.

Sequence of Glucocorticoid receptor (Homo sapiens) (P04150 whole entry, looked up): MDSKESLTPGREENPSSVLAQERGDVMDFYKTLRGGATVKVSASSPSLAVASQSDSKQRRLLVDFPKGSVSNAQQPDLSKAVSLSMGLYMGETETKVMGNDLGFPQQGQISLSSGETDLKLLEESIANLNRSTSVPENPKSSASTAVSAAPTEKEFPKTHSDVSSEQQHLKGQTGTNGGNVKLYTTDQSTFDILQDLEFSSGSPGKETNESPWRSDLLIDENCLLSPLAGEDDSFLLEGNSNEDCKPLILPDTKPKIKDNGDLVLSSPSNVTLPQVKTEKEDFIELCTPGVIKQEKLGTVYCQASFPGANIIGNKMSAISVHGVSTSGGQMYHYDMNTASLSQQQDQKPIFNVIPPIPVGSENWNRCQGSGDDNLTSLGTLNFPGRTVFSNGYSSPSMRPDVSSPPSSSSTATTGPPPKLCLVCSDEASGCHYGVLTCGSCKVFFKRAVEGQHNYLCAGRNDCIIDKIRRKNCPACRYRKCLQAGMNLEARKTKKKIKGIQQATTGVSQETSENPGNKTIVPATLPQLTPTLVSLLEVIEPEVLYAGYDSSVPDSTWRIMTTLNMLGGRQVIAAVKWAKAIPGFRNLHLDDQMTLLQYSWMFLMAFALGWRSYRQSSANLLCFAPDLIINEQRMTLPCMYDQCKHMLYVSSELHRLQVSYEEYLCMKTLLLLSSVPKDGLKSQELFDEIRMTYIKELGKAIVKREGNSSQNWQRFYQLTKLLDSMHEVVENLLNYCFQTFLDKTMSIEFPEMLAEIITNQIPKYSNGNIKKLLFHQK

This test addresses Glucocorticoid receptor (Homo sapiens) (UniProt P04150). The experiment in a line: qHTS assay to identify small molecule antagonists of the glucocorticoid receptor (GR) signaling pathway (AID 720692). Conditions: GR-bla HeLa, beta-lactamase FRET ratio, dexamethasone-stimulated, 18 h; series mostly up to 58.5 µM. From the text:
U.S. Tox21 Program National Center for Advancing Translational Sciences [NCATS] NIH Chemical Genomics Center [NCGC] U.S. Environmental Protection Agency [EPA] National Institutes of Environmental Health Sciences [NIEHS] National Toxicology Program [NTP] U.S. Food and Drug Administration [FDA] Tox21 Assay Overview: The Glucocorticoid receptor (GR) is one of the members of the nuclear receptor family of ligand-dependent transcription factors. GR plays a critical role in carbohydrate, protein and lipid metabolisms and programmed cell death. CellSensor GR-bla HeLa cell line (Invitrogen) contains a beta-lactamase reporter gene under the control of the glucocorticoid response element stably integrated into HeLa cells, a cervical cancer cell line that expresses glucocorticoid receptor. The activation of the reporter gene under culture conditions can be detected by fluorescence intensity. This cell line has been used to screen the Tox21 10K compound library and to identify the compounds that inhibit the GR signaling.
Tox21 Assay Protocol Summary: The GR-bla HeLa cells were dispensed at 1500 cells/5 ul/well in 1536-well black wall/clear bottom plates using a Multidrop Combi (ThermoFisher Scientific, Waltham, MA) dispenser. After the assay plates were incubated at a 37 C/5% CO2 incubator for 4 hours, 23 nL of compounds dissolved in DMSO, positive controls or DMSO only was transferred to the assay plate by a pintool station (Kalypsys, San Diego, CA), followed by addition of 1 uL of dexamethasone (5 nM, final concentration in the well). The plates were incubated at 37 C for 18 hours. After 1 uL of LiveBLAzerTM B/G FRET substrate was added using a Flying Reagent Dispenser (Aurora Discovery, San Diego, CA), the plates were incubated at room temperature for 2 hours, and fluorescence intensity was measured by an Envision plate reader (PerkinElmer, Shelton, CT).
For orientation: In qHTS, concentration-response curves come from the screen itself.
As to `CCC(=O)O[C@H]1[C@@H](N2CCCCC2)C[C@H]2[C@@H]3CC[C@H]4C[C@H](OC(C)=O)[C@@H](N5CCCCC5)C[C@]4(C)[C@H]3CC[C@@]21C`, the Potency entry was “inactive”.

With `C[N+]12CCC(CC1)C(OC(=O)C(O)(c1ccccc1)c1ccccc1)C2` (stereo unspecified), the Potency entry is “inactive”.

For the compound `CN1CCC(N(Cc2cccs2)c2ccccc2)CC1`, the Potency entry is “inactive”.

Consider `C1=C\CC/C=C\CC/C=C\CC/1`, for which the Potency result is “inactive”.

Regarding `CNC(C)[C@@H]1CC[C@@H](N)[C@@H](O[C@H]2[C@H](O)[C@@H](O[C@H]3OC[C@](C)(O)[C@H](NC)[C@H]3O)[C@H](N)C[C@@H]2N)O1` (stereo partly specified), the Potency entry is “inactive”.

Take `CN1C2CCC1CC(OC(c1ccccc1)c1ccc(Cl)cc1)C2` (stereo unspecified): the Potency is 21.3 µM (active).

As to `CC(CO)(CO)[N+](=O)[O-]`, the Potency entry is “inactive”.

In the case of `CC[C@@H](O)C(C[C@@H](C)N(C)C)(c1ccccc1)c1ccccc1`, the Potency entry was “inactive”.

With `C[C@]12CC[C@H]3[C@@H](CCC4=CC(=O)CC[C@@]43C)[C@@H]1CC[C@@H]2OC(=O)CCc1ccccc1`, the Potency was 6.16 µM (active).

For the compound `Cc1ccccc1C`, the Potency result was “inactive”.

As to `Cc1ccc2c(c1)[C@]13CCCC[C@@H]1[C@H](C2)N(C)CC3`, the Potency entry was “inactive”.
